# Measured values as given in PubChem BioAssay AID687016 (The Scripps Research Institute Molecular Screening Center, 2013).
# Among all 370,000 compounds or so, about 2,800 (0.76%) were called active. The full list was thinned out, with actives kept by preference. A number with no mark means an inactive call. Rule as the data show it: active = inhibition above about 21%; inactive = the rest.
# Molecular target: E3 ubiquitin-protein ligase UHRF1 (Homo sapiens) (UniProt Q96T88)
# Assay: UHRF1 methylated DNA binding inhibitors, primary screen, counter-screen for MBD2 inhibitor project, biochemical, TR-FRET, human UHRF1, single concentration (AID 687016);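 also: UHRF1 SRA domain binding a hemimethylated CpG hairpin DNA probe; 0% = median of test compound wells and 100% = reference inhibitor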
# Details: UHRF1 binding to methylated oligo, at 4.4 µM, hits give high values
# E3 ubiquitin-protein ligase UHRF1 (Homo sapiens), sequence (Q96T88 whole entry, looked up, the tested form may be a part): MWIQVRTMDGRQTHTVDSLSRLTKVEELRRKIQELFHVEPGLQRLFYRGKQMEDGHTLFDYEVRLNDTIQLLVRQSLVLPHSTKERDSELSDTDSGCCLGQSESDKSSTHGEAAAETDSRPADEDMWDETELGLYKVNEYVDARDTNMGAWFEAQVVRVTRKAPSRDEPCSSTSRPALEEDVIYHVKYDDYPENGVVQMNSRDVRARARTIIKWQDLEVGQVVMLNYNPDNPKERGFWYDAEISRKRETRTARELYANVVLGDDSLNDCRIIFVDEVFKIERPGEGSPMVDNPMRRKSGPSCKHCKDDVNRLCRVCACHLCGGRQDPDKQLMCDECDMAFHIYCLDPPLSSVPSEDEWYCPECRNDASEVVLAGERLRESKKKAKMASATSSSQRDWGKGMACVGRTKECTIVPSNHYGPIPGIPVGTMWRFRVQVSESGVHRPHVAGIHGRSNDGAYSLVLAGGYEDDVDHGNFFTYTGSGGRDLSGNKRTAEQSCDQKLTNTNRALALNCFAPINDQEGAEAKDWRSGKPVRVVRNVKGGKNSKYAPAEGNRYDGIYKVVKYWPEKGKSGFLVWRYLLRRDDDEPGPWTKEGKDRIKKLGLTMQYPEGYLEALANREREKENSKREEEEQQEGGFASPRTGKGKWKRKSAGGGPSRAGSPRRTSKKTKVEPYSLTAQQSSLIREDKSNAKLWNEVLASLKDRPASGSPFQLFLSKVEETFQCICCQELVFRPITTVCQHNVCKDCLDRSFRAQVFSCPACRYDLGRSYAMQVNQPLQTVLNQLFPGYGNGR
row,Compound,inhibition
1,CCOC(=O)C(O)(c1ccc(N=Cc2ccccc2O)c(C)c1)C(F)(F)F (stereo not given),-1.83%
2,CCOC(=O)[C@]12Cc3ccccc3[C@H]1N(C1CCCCC1)C(=O)c1cc(OC)ccc12,-1.33%
3,COP(=O)(Sc1ccccc1)C(Cc1ccccc1)NC(=O)OCc1ccccc1 (stereo not given),-3.61%
4,S=C(NCCc1ccccc1)N1Cc2cc(N3CCOCC3)ccc2-n2nncc2C1,-3.2%
5,O=c1c2ccccc2nc(-c2ccc(Cl)cc2Cl)n1-c1ccncc1,-0.96%
6,Cn1cc(C(=O)OCC(=O)N2CCCC2)c2ccccc21,73.7% (active)
7,CC(C)CN1CCN(Cc2ccccc2C(F)(F)F)CC1CCO (stereo not given),-2.88%
8,Cc1ccccc1CCC[C@@H](CC1CCCCC1)CN(C)C(=O)Oc1ccccc1,-0.75%
9,O=C1C2CCN(CC2)C1(CO)CO,0.15%
10,CN(C)CCCN=Cc1c(O)n(Cc2ccco2)c(=O)[nH]c1=O,0.23%
11,CC(=O)Nc1ccccc1C(=O)OCC(=O)c1cccc2ccccc12,0.36%
12,O=C1NC(=O)N(Cc2ccco2)C(=O)/C1=C\c1ccc(-c2ccc(F)cc2)o1,81.8% (active)
13,Cc1cc(C=C2C(=O)NC(=O)NC2=O)c(C)n1-c1ccncc1,-7.92%
14,CC(C)c1ccc(OCC(=O)N2CCCN(C)CC2)cc1,-1.28%
15,CO[C@H]([C@H](C)/C=C/N(C)C=O)[C@@H](C)C(=O)CC[C@H](C)[C@H](O)[C@H](C)[C@H]1OC(=O)/C=C/C(C)=C/[C@H](O)[C@H](OC)C[C@@H]2C=CC[C@@H](C[C@H](OC)[C@@]3(CO3)[C@@H](OC)C[C@@H](OC)[C@@H]1C)O2,-2.95%
16,Cc1cc(/C=C2/C(=O)NC(=O)N(Cc3ccco3)C2=O)c(C)n1-c1ccc(C(=O)O)cc1,78.5% (active)
17,CC(=CCOc1ccc2ccc(=O)oc2c1)C1=CC(=O)C(C)(C)O1,0.79%
18,Cc1ccnc(-n2c(C)cc(/C=C3\C(=O)NC(=S)N(C)C3=O)c2C)c1,1.95%
19,NC(=O)Cn1cc(C(=O)c2ccccc2F)c2ccccc21,-1.97%
20,COc1ccc(N2C(=O)/C(=C/c3ccco3)C(=O)NC2=S)cc1,68.7% (active)
